Data as given in PubChem BioAssay AID1986 (Sanford-Burnham Center for Chemical Genomics, 2009).
The campaign covered roughly 290,000 compounds. About 890 (0.31%) were called active. No stated cut-off is given here; in the data, active means inhibition mostly above about 52% (no sharp cut-off); inactive means mostly below about 76%. This excerpt belongs to a sample that is enriched for actives.

Assay: cell-free HIV fusion peptide-binding blockers – biochemical, uHTS, fluorescence dequenching, primary screen (AID 1986)
Settings: 30 min, stronger effect = higher value
[1] = measured here: repeat confirmation average inhibition, at 18.6 µM

SMILES | inhibition (at 20 µM) | inhibition [1] [%]
COc1ccc(-c2csc(NC(=O)c3ccccc3S(C)(=O)=O)n2)cc1 | 0.4% (inactive) | –
O=C(O)c1ccc(/C=C2\CCCc3c2nc2ccccc2c3C(=O)O)cc1 | 4.2% (inactive) | –
Cc1nn(-c2ccccc2)c(N2CCCC2)c1/C=N/Nc1ccc(S(=O)(=O)Nc2ccccc2)cc1[N+](=O)[O-] | -3.9% (inactive) | –
Cc1ccc(N=Cc2cc(Cc3ccccc3Cl)cc([N+](=O)[O-])c2O)c(O)c1 | 64% (active) | 57.3
COc1cc(/C=C2/SC(=O)N(Cc3ccccc3)C2=O)ccc1OCc1ccncc1 | -4.2% (inactive) | –
O=C(O)c1cccc(N2C(=O)/C(=C/c3ccc(SCc4ccc(Cl)cc4)o3)SC2=S)c1 | 63% (active) | –
O=c1cc(O)c2sc(Nc3ccc(Cl)c(F)c3)nc2[nH]1 | 46.9% (inactive) | –
Cc1ccccc1CN1C(=O)C(C)S/C1=N/N=C/c1ccco1 (centres undefined) | 4.6% (inactive) | –
O=C(NCCCn1ccnc1)C(=O)Nc1ccccc1 | 0.2% (inactive) | –
Cc1cc(-c2csc(NC(=O)c3ccc(=O)[nH]c3)n2)c(C)n1Cc1ccccc1 | 84.8% (inactive) | 2.3
Cc1ccc(N=C2NC(=O)/C(=C/c3cccn3C)S2)cc1C | 2.1% (inactive) | –
O=C(O)c1c2c(nc3ccccc13)/C(=C/c1ccc(O)cc1)CC2 | 77.1% (active) | –
COc1ccc(CNc2nc3nc(-c4ccccc4)cc(=O)n3[nH]2)cc1OC | 0.4% (inactive) | –
Cc1ccc(C(=O)NN2C(=O)/C(=C/c3cccn3C)SC2=S)cc1 | 24.4% (inactive) | –
CC1=CC2=NC(=O)/C(=C\c3cc(C)n(-c4ccccc4F)c3C)C(=N)N2O1 | 3.2% (inactive) | –
COc1cc(/C=C2/C(=O)NN(c3cccc(C)c3)C2=O)cc([N+](=O)[O-])c1O | 30.3% (inactive) | –
CC(C)(Oc1ccc(Cl)cc1)C(=O)Nc1ccncc1 | -1.9% (inactive) | –
COc1cc(/C=C2\SC(=S)N(C(C(=O)O)c3ccccc3)C2=O)ccc1O (centres undefined) | 47.4% (inactive) | –
Cc1nc(NC2CCCCC2)c2nnn(Cc3ccccc3Cl)c2n1 | 0.5% (inactive) | –
Cc1ccc(/C=C/S(=O)(=O)NCC(=O)O)cc1 | 4.8% (inactive) | –
CC(/C=C1\SC(=S)N(NS(=O)(=O)c2ccc(C)cc2)C1=O)=C\c1ccccc1 | 56.5% (active) | –
COc1ccc(C(=O)/C(C#N)=N/Nc2cccc([N+](=O)[O-])c2)cc1 | 20.6% (inactive) | –
COc1cc(/C=C2\S/C(=N/S(=O)(=O)c3ccccc3)NC2=O)c([N+](=O)[O-])cc1OC | 59.3% (inactive) | 33.8

SMILES | inhibition (at 20 µM) | inhibition [1] [%]
Cc1c(C#N)c(O)[nH]c(=O)c1N=Nc1ccc(S(N)(=O)=O)cc1 | 12% (inactive) | –
CCc1nnc(NC(=O)c2ccc(OCc3c(C)noc3C)c(OC)c2)s1 | 0.8% (inactive) | –
Cc1ccc(S(=O)(=O)N(CC(=O)Nc2ccccc2C(=O)O)c2ccccc2C)cc1 | 9.7% (inactive) | –
CCOC(=O)c1ccc2c(c1)C1C=CCC1C(C(=O)O)N2 (centres undefined) | 66.5% (inactive) | 40.8
N#CC(C#N)=Cc1ccc(OCC(=O)N2CCOCC2)cc1 | 0.6% (inactive) | –
COc1cccc(OC)c1C(=O)NC(=O)Nc1c(F)c(F)c(F)c(F)c1F | 0.3% (inactive) | –
COC(=O)c1cc(C(=O)c2ccc(Cl)cc2)n2c(=O)/c(=C\N(C)C)sc12 | 97.1% (active) | 68.7
Cc1cc(-c2ccc(Cl)s2)n[nH]1 | 0% (inactive) | –
CN1CCN(c2ccc(NC(=O)COc3ccccc3[N+](=O)[O-])cc2)CC1 | -1.4% (inactive) | –
Cc1ccc(NC(=O)CN2C(=O)S/C(=C\c3ccc(-c4cccc(C(=O)O)c4C)o3)C2=O)cc1C | 68.7% (inactive) | 6.8
Cc1ccc(O)c(C(=O)c2cc(C#N)c(=O)n(-c3nccs3)c2)c1 | 143% (inactive) | –
Cc1cc(NC(=O)OC2CCCCC2)ccc1[N+](=O)[O-] | -1.3% (inactive) | –
Cc1cc(C)c(C)c(S(=O)(=O)N2CCNCC2)c1C | 0.3% (inactive) | –
CS(=O)(=O)C1=NSC2=NC(=O)/C(=C\c3ccc(-c4ccccc4)o3)C(=N)N21 | 34.9% (inactive) | –
COc1ccc(-c2csc(NC(=O)c3ccccc3F)n2)cc1 | 0.1% (inactive) | –
Cc1c(N=C2N=C(NC(=O)Nc3ccc(Cl)cc3)c3ccccc32)c(=O)n(-c2ccccc2)n1C | 137% (inactive) | –
CCCNC(=O)Cn1c(=O)/c(=C\c2ccc(-c3cccc([N+](=O)[O-])c3)o2)s/c1=C\C(=O)C(C)(C)C | 23.1% (inactive) | –
Cc1cc(C2C(C#N)=C(N)SC(N)=C2C#N)c(C)s1 | 51.9% (active) | 68.2
COc1ccccc1N1C(=O)C2C(C(=O)c3ccccc3)=NN(c3ccccc3)C2C1=O (centres undefined) | 72.1% (inactive) | 33.6
COc1cccc(/C=C2\SC(=S)N(C(Cc3ccccc3)C(=O)O)C2=O)c1 (centres undefined) | 30.7% (inactive) | –
CC1CCN(S(=O)(=O)c2ccc(C(=O)OC(C)C(=O)NC3CCCCC3C)cc2)CC1 (centres undefined) | 20% (inactive) | –
COc1c(/C=C2\SC(=Nc3ccccc3Cl)NC2=O)cccc1[N+](=O)[O-] | 20% (inactive) | –
O=C1/C(=C\c2ccco2)SC(=S)N1c1ccc(O)cc1 | 57.7% (inactive) | -2

SMILES | inhibition (at 20 µM) | inhibition [1] [%]
COc1ccccc1-n1c(C)cc(/C=C2/C(=N)N3C(=NC2=O)SN=C3S(C)(=O)=O)c1C | 58.1% (inactive) | 36.2
COc1ccc(/C=C2\N=C(c3ccc(C)cc3)OC2=O)cc1 | 1.1% (inactive) | –
COC(=O)c1ccc2c(c1)C(C)(C)C(/C=C/c1ccc(O)cc1)=[N+]2C | 111% (active) | –
O=Cc1ccc2noc(-c3ccc(F)cc3)c2c1 | 75.6% (active) | 79.8
CS(=O)(=O)C1=NSC2=NC(=O)/C(=C\c3cccn3-c3ccccc3Cl)C(=N)N21 | 78.5% (active) | –
Cn1c(COc2ccccc2)nnc1SCC(=O)NCc1ccccc1 | -0.1% (inactive) | –
O=c1/c(=C/c2ccccn2)sc2nc3ccccc3n12 | -0.5% (inactive) | –
S=c1[nH]nc(-c2ccco2)n1/N=C/C=C/c1ccco1 | 65.9% (active) | –
Cc1ccc(S(=O)(=O)N2CCC(=O)N(CCOC(=O)Nc3cc(C)cc(C)c3)CC2)cc1 | -2% (inactive) | –
O=C(O)c1cccc(-c2ccc(/C=N/n3cnnc3)o2)c1 | 1.6% (inactive) | –
Cc1ccc(NC(=O)c2ccc(NCCc3ccccc3)c([N+](=O)[O-])c2)cc1F | 2.5% (inactive) | –
Cc1nnc(NC(=O)C23CC4CC(CC(C4)C2)C3)s1 | 2.2% (inactive) | –
O=C(N/N=C/c1cc([N+](=O)[O-])ccc1O)C(O)(c1ccccc1)c1ccccc1 | 15.6% (inactive) | –
CC(C)(C)C(=O)NC(=S)Nc1ccccc1C(N)=O | -0.3% (inactive) | –
COc1ccccc1NC(=O)c1ccc(-c2nn(C)c(=O)c3ccccc23)cc1 | 0.7% (inactive) | –
Cc1ccc(/C=C(\C#N)C(=O)NC(C)C)o1 | 1.4% (inactive) | –
Fc1ccc(CSc2ccc(-c3ccc4c(c3)OCO4)nn2)cc1 | -3.7% (inactive) | –
O=C1/C(=C/c2ccc(N3CCOCC3)o2)SC(=Nc2ccccc2)N1CCc1c[nH]c2ccccc12 | 37.2% (inactive) | –
CC1C(=O)N2CCCc3cc(NS(C)(=O)=O)cc1c32 (centres undefined) | 2.3% (inactive) | –
N#C/C(=C\c1ccc(N2CCOCC2)o1)C(=O)NC1CCCCC1 | 66.5% (active) | 55.2
COc1ccc(-c2nn(-c3ccccc3)cc2C(=O)N/N=C/c2ccc([N+](=O)[O-])o2)cc1 | 55.9% (inactive) | 0.9
CC(=O)N(CCC(c1ccco1)C(C)C)Cc1ccc(Cl)cc1 (centres undefined) | -0.3% (inactive) | –
O=C(O)COc1ccccc1C(Nc1cccnc1)c1cc(Cl)c2cccnc2c1O (centres undefined) | 77.6% (active) | –

SMILES | inhibition (at 20 µM) | inhibition [1] [%]
COC/C=C/C1=CC2=CC(=O)C(C)(OC(=O)C3CCCC3)C(=O)C2=CO1 (centres undefined) | 35.3% (inactive) | –
CC(=O)NCCn1c(SCC(=O)NCCC(C)C)nc2ccccc2c1=O | -1.8% (inactive) | –
CN(/C=C/C(=C\C=[N+](C)c1ccccc1)OCCCS(=O)(=O)[O-])c1ccccc1 | 24.5% (inactive) | –
Cc1cccc(C)c1-n1cccc1/C=C1/C(=N)N2C(=NC1=O)SN=C2S(C)(=O)=O | 68.4% (active) | –
CC1=N/C(=C/c2ccco2)C(=O)O1 | 41.7% (inactive) | –
Cc1ccc(CNc2ccc3c(c2)OCO3)c(C)c1 | 52.3% (active) | –
Cc1cc(/C=C2\SC(=S)N(Cc3ccco3)C2=O)c(C)n1-c1ccccc1 | 43.7% (inactive) | –
O=Cc1cn(CCC(=O)O)nc1-c1cccc(Br)c1 | 1.1% (inactive) | –
O=C(O)CCCN1C(=O)/C(=C\C(Cl)=C\c2ccccc2)SC1=S | 40.3% (inactive) | –
Cc1ccc(NC(=S)N(Cc2ccc(Br)cc2)Cc2ccc(C(=O)O)cc2)cc1C | 36.8% (inactive) | –
CCc1nnc(NS(=O)(=O)c2ccc(NC(=S)NC(=O)/C=C/c3ccc([N+](=O)[O-])cc3)cc2)s1 | 25.6% (inactive) | –
Cc1c(Cl)cccc1NC(=O)N1CCCC1 | 0.6% (inactive) | –
COc1ccc2c(Cl)c(C(=O)N/N=C3\CCCC(=O)C3)sc2c1 | 77.7% (active) | –
C=CCn1c(CCC(O)COCCC)n[nH]c1=S (centres undefined) | -0.8% (inactive) | –
Cc1oc(-c2cc(F)ccc2F)nc1CN1CCN(C)C(=O)[C@@H]1C | 1.3% (inactive) | –
O=C(c1sc2ccccc2c1Cl)N1CCN(CCc2ccccn2)CC1 | -0.9% (inactive) | –
Cc1sccc1C1C(C#N)=C(N)SC(N)=C1C#N | 32.9% (inactive) | –
Cc1cccn2c(=O)c(/C=C3\SC(=S)NC3=O)c(NCCCN3CCOCC3)nc12 | 75.8% (inactive) | 7.4
O=C(Cn1cccc1C(=O)c1ccccc1)NCc1ccc2c(c1)OCO2 | -0.1% (inactive) | –
O=C(NN1C(=O)/C(=C/C=C/c2ccco2)SC1=S)c1ccncc1 | 68.5% (active) | –
CCOC(=O)N/N=C/c1ccc(OCCSc2ccc(Cl)cc2)c(OC)c1 | 6.5% (inactive) | –
